# In the supplement of paper PMC10849652:
# The full data set covers some 7,900 targets. This sample favours those with a hit. About 0.6% of all pairs of compound and target were hits. A number with no mark means an inactive call.
# Columns and labels:
# Experiment in all cases: log2 fold change, soluble protein after heating vs DMSO (PISA); higher = thermal stabilisation; K562 cells, 10 uM, 30 min; active = over 0.2 and 3.5 SD of the protein, either way, in both replicates (recomputed)
# [1] = compound: CS(=O)(=O)c1ccc(-c2cnc(N)c(C(=O)Nc3ccccc3)n2)cc1
# How it was run: (§1)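 Thermal stability values are relative to control samples and come from duplicates. They are expressed as log2 fold changes. For measurement, K562 cells (2×10^6 cells/mL) received 10 μM compound for 30 min, and aliquots were heated for 3 min over 48°C-58°C, pooled, and extracted at 4°C in PBS with 0.5% NP-40. Soluble protein, the supernatant after 21,000xg for 90 min, was quantified by TMTpro 16plex LC-MS/MS with equalised channel sums.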
# crizotinib = compound: C[C@@H](Oc1cc(-c2cnn(C3CCNCC3)c2)cnc1N)c1c(Cl)ccc(F)c1Cl [crizotinib]
# How it was run: as §1
# [2] = compound: C[C@@H]1COCCN1C2=NC(=NC(=C2)C3(CC3)S(=O)(=O)C)C4=C5C=CNC5=CC=C4
# How it was run: as §1
# [3] = compound: C[C@H](C1=CC=C(C=C1)C(=O)NC2=C3C=CNC3=NC=C2)N
# How it was run: as §1
# duvelisib = compound: C[C@H](Nc1ncnc2nc[nH]c12)c1cc2cccc(Cl)c2c(=O)n1-c1ccccc1 [duvelisib]
# How it was run: as §1
# gandotinib = compound: Cc1cc(Nc2cc(CN3CCOCC3)c3nc(C)c(Cc4ccc(Cl)cc4F)n3n2)n[nH]1 [gandotinib]
# How it was run: as §1
# tozasertib = compound: Cc1cc(Nc2cc(N3CCN(C)CC3)nc(Sc3ccc(NC(=O)C4CC4)cc3)n2)n[nH]1 [tozasertib]
# How it was run: as §1
# [4] = compound: Cc1cc(SCc2sc(-c3ccc(C(F)(F)F)cc3)nc2C)ccc1OCC(=O)O
# How it was run: as §1
# doramapimod = compound: Cc1ccc(-n2nc(C(C)(C)C)cc2NC(=O)Nc2ccc(OCCN3CCOCC3)c3ccccc23)cc1 [doramapimod]
# How it was run: as §1
# ispinesib = compound: Cc1ccc(C(=O)N(CCCN)[C@@H](c2nc3cc(Cl)ccc3c(=O)n2Cc2ccccc2)C(C)C)cc1 [ispinesib]
# How it was run: as §1
# bafetinib = compound: Cc1ccc(NC(=O)c2ccc(CN3CC[C@H](N(C)C)C3)c(C(F)(F)F)c2)cc1Nc1nccc(-c2cncnc2)n1 [bafetinib]
# How it was run: as §1
# [5] = compound: Cc1cccc(CC(=O)N2CCc3c2ccc(-c2cn(C)c4ncnc(N)c24)c3F)n1
# How it was run: as §1
# nilotinib = compound: Cc1cn(-c2cc(NC(=O)c3ccc(C)c(Nc4nccc(-c5cccnc5)n4)c3)cc(C(F)(F)F)c2)cn1 [nilotinib]
# How it was run: as §1
# [6] = compound: Cc1nc(Nc2n[nH]c3c2CN(C(=O)N[C@H](CN(C)C)c2ccccc2)C3(C)C)c2sccc2n1
# How it was run: as §1
# dasatinib = compound: Cc1nc(Nc2ncc(C(=O)Nc3c(C)cccc3Cl)s2)cc(N2CCN(CCO)CC2)n1 [dasatinib]
# How it was run: as §1
# [7] = compound: Cc1ncc(-c2ccnc(Nc3ccc(S(C)(=O)=O)cc3)n2)n1C(C)C
# How it was run: as §1
# [8] = compound: Cn1cc(-c2ccc3c(c2)CCN3C(=O)Cc2cccc(C(F)(F)F)c2)c2c(N)ncnc21
# How it was run: as §1
# [9] = compound: Cn1cc(-c2ccc3nnc(C(F)(F)c4ccc5ncccc5c4)n3n2)cn1
# How it was run: as §1
# tipifarnib = compound: Cn1cncc1[C@@](N)(c1ccc(Cl)cc1)c1ccc2c(c1)c(-c1cccc(Cl)c1)cc(=O)n2C [tipifarnib]
# How it was run: as §1
# mubritinib = compound: FC(F)(F)c1ccc(/C=C/c2nc(COc3ccc(CCCCn4ccnn4)cc3)co2)cc1 [mubritinib]
# How it was run: as §1
# UniProt O95359, sequence (O95359 whole entry, looked up): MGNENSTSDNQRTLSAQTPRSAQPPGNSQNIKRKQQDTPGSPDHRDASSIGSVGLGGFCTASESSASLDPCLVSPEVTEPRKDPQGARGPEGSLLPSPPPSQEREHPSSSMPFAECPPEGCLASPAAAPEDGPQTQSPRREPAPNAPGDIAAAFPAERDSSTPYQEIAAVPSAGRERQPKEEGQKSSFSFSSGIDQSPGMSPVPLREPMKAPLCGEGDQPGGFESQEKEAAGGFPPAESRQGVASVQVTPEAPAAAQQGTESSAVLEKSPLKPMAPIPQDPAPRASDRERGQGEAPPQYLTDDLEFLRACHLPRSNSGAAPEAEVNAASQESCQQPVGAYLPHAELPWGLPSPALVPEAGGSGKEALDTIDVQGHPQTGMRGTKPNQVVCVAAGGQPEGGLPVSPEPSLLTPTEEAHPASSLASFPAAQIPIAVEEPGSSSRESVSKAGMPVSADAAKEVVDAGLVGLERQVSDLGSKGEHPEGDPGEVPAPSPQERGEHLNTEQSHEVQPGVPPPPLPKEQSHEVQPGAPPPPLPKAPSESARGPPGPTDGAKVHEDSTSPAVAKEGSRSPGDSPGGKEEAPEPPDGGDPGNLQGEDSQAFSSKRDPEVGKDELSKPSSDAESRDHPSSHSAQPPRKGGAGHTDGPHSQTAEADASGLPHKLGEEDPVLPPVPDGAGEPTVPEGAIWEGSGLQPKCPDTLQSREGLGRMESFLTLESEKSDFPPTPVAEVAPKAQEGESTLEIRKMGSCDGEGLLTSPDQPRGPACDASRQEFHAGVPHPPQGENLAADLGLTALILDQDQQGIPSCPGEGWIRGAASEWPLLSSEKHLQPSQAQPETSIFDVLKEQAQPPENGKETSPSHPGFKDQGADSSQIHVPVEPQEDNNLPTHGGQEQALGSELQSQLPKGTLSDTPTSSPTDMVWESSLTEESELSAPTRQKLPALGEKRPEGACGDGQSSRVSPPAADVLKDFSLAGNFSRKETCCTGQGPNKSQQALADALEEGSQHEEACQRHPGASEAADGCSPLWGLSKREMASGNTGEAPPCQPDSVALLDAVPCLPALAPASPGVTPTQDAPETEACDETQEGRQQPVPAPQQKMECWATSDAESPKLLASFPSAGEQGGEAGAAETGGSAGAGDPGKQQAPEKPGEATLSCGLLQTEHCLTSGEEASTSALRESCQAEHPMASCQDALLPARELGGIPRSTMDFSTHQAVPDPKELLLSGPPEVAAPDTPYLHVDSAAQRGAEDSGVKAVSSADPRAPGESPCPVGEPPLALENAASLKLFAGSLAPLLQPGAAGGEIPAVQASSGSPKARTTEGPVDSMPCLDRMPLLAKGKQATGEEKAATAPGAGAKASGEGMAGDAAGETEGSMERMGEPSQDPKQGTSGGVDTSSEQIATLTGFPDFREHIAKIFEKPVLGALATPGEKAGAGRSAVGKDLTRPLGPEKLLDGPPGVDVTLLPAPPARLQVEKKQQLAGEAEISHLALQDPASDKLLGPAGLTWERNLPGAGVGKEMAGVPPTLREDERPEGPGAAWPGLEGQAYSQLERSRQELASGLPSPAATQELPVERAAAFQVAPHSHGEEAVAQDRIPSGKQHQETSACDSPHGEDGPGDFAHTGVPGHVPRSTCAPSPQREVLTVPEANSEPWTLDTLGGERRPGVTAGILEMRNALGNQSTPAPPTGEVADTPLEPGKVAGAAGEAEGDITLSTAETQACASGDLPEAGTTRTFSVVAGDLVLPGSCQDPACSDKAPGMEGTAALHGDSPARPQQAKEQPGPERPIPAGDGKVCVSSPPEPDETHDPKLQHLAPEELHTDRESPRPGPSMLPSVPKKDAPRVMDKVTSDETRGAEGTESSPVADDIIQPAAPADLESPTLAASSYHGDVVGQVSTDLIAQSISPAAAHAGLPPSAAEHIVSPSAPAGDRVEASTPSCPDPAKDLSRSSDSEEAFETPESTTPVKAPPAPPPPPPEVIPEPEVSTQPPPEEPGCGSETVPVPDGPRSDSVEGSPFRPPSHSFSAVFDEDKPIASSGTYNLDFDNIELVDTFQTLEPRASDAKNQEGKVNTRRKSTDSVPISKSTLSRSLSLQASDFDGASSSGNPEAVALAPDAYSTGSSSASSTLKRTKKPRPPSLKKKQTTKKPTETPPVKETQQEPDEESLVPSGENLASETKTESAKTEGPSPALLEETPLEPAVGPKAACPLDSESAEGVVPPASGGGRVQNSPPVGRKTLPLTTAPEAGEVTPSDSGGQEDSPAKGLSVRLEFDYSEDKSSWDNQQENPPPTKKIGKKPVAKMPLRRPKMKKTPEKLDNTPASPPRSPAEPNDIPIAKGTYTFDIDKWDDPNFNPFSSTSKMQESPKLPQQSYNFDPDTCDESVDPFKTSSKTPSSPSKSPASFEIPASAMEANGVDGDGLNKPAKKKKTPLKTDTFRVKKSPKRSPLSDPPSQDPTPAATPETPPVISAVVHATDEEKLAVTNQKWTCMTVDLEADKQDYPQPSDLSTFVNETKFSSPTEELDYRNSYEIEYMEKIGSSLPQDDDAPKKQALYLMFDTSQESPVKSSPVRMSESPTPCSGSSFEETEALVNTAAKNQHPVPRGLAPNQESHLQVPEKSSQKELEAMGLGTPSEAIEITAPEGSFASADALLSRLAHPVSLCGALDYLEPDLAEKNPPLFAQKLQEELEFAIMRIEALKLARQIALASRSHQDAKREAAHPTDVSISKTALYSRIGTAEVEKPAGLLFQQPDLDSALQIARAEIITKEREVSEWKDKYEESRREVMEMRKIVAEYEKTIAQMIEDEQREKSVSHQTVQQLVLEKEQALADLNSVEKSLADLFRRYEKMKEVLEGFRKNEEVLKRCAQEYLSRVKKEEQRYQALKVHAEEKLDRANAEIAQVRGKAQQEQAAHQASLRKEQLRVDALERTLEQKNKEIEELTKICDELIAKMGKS
# UniProt Q9BYX2, sequence (Q9BYX2 whole entry, looked up): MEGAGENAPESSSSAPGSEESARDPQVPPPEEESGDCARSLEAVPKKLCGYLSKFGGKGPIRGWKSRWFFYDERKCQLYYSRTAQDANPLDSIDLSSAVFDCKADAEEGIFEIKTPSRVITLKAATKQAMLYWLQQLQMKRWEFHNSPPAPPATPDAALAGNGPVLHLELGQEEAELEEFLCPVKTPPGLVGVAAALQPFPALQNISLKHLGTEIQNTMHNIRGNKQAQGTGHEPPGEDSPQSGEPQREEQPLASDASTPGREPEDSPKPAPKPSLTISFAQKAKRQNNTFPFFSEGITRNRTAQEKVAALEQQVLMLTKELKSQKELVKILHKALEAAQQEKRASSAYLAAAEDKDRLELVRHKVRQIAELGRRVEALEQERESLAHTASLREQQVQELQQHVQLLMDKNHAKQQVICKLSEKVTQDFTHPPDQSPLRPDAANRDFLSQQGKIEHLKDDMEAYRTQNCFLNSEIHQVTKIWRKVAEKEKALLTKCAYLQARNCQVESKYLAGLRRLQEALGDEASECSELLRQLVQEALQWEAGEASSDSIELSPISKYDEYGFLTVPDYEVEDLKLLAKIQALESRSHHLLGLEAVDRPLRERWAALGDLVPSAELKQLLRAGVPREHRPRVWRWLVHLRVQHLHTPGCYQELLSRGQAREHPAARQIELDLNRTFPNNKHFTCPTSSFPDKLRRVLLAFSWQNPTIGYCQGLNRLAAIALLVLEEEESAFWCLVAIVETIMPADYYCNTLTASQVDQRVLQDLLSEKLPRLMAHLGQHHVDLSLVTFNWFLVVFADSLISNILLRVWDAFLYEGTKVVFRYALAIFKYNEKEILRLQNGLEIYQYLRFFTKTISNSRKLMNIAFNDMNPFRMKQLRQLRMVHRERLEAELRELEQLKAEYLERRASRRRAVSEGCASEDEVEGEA
# UniProt Q12824, sequence (Q12824 whole entry, looked up): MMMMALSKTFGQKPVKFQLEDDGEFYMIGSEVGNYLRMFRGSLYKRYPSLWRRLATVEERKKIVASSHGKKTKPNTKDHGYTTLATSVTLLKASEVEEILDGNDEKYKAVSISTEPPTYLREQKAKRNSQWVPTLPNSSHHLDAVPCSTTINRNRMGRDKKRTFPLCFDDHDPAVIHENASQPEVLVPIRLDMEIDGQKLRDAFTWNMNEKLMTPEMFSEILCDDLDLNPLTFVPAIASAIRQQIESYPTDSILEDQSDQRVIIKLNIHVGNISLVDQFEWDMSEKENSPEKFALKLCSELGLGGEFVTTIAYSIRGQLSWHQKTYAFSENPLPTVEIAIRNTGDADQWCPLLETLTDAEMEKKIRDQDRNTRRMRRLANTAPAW
# UniProt Q9Y6J9, sequence (Q9Y6J9 whole entry, looked up): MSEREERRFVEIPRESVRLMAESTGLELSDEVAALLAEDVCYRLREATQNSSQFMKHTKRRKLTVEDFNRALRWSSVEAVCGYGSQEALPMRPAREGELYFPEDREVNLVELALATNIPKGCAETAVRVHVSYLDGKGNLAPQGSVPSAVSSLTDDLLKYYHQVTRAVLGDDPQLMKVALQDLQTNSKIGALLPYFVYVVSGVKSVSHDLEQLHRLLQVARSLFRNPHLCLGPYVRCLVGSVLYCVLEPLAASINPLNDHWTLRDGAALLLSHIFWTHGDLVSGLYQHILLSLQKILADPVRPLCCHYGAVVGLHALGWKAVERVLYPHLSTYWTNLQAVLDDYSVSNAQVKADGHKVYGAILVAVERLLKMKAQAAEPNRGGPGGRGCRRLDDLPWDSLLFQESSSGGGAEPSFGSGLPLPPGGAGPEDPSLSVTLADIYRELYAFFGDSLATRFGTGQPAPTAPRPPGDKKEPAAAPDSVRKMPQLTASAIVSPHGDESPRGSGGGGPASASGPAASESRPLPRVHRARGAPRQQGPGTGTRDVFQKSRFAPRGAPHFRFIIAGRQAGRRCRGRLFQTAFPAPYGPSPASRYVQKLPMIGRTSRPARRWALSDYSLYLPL
# UniProt Q5JUR7, sequence (Q5JUR7 whole entry, looked up): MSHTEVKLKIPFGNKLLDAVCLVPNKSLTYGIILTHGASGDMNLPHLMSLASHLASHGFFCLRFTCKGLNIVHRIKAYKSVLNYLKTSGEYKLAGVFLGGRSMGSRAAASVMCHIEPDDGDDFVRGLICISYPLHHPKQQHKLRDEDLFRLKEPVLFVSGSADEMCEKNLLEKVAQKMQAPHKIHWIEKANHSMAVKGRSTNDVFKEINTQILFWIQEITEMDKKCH
Target,log2 fold change [1],log2 fold change (crizotinib),log2 fold change [2],log2 fold change [3],log2 fold change (duvelisib),log2 fold change (gandotinib),log2 fold change (tozasertib),log2 fold change [4],log2 fold change (doramapimod),log2 fold change (ispinesib),log2 fold change (bafetinib),log2 fold change [5],log2 fold change (nilotinib),log2 fold change [6],log2 fold change (dasatinib),log2 fold change [7],log2 fold change [8],log2 fold change [9],log2 fold change (tipifarnib),log2 fold change (mubritinib)
SMG1 (UniProt Q96Q15),0.04,0.012,-0.083,0.016,0.02,-0.024,-0.013,0.098,0.051,0.033,0.059,-0.012,0.03,-0.061,-0.266,-0.015,-0.035,0.023,-0.098,0.064
SLC35A1 (UniProt P78382),-0.017,0.056,0.044,-0.196,-0.005,–,-0.036,0.074,-0.039,0.04,0.005,–,-0.009,-0.055,0.036,-0.02,0.03,0.067,-0.022,0.049
TEX30 (UniProt Q5JUR7),–,-0.206,0.073,0.044,0.031,-0.292,0.045,0.067,0.059,-0.295,-0.01,-0.053,-0.147,-0.095,-0.2,-0.016,0.084,-0.004,-0.18,0.033
SSBP4 (UniProt U3KPY3),–,–,–,–,–,–,–,–,–,–,–,–,–,–,–,–,–,–,–,0.046
TAF6L (UniProt Q9Y6J9),-0.035,–,–,0.058,0.246,-0.08,0.115,-0.121,–,-0.045,–,-0.078,0.032,-0.048,-0.224,0.046,-0.106,-0.018,0.055,0.104
TACC2 (UniProt O95359),-0.045,–,–,-0.013,0.058,-0.154,0.056,-0.005,–,0.145,-0.044,0.011,0.027,0.073,0.059,0.008,-0.001,-0.003,0.029,-0.006
SMIM20 isoform 2 (UniProt Q8N5G0),-0.014,–,0.126,0.019,0.086,0.068,0.069,-0.068,–,0.089,-0.011,-0.011,-0.037,-0.001,0.012,-0.102,0.05,0.156,0.017,0.009
SMARCB1 (UniProt Q12824),0.024,-0.128,–,0.284,0.241,0.49,0.252,0.097,0.049,–,–,-0.277,–,–,-0.059,–,-0.122,–,–,–
SOX5 (UniProt P35711),0.07,0.046,–,0.041,–,–,0.045,–,0.054,0.004,-0.06,–,-0.437 (active),-0.011,–,0.211,0.042,-0.039,0.027,0.064
SYNE2 isoform 2 (UniProt Q8WXH0),0.209,-0.009,–,0.429,0.214,0.521 (active),-0.053,0.06,0.046,-0.08,-0.008,0.031,-0.115,0.006,-0.019,-0.069,0.153,0.027,-0.029,0.233
SYK (UniProt P43405),–,–,-0.093,0.053,0.13,–,0.031,0.405,0.179,-0.216,0.276,–,–,–,-0.356,–,0.141,-0.041,0.075,–
TBC1D2 (UniProt Q9BYX2),–,–,0.064,–,–,-0.04,–,–,–,–,–,0.213,–,–,–,–,–,–,–,-0.085
TDP1 (UniProt Q9NUW8),–,–,–,0.145,–,–,–,–,–,–,–,–,–,–,–,–,-0.1,–,–,–
SREBF1 isoform 4 (UniProt P36956),–,0.106,0.084,–,-0.083,–,–,0.089,0.098,–,-0.357,–,–,–,-0.043,–,–,–,–,-0.004
SNRK (UniProt Q9NRH2),0.008,-0.026,–,–,-0.162,–,–,-0.067,0.001,–,–,–,–,–,-0.061,–,–,–,-0.079,–
SPAG9 isoform 4 (UniProt O60271),0.144,-0.061,–,0.123,–,–,0.142,–,0.042,-0.128,-0.301,–,0.073,-0.118,–,0.022,-0.072,0.11,–,0.074
TCOF1 isoform 3 (UniProt Q13428),-0.103,–,0.542,–,–,-0.166,0.073,–,–,-0.185,–,-0.005,–,–,–,–,–,-0.419,–,–
TAOK2 (UniProt Q9UL54),–,0.157,-0.108,–,–,-0.045,-0.02,–,-0.036,0.035,–,0.092,-0.032,0.048,–,-0.028,–,-0.093,0.014,0.01
SLC46A1 (UniProt Q96NT5),–,–,–,-0.047,–,-0.006,0.035,–,–,–,–,-0.016,–,–,–,–,-0.119,–,–,–
SSBP4 (UniProt Q9BWG4),-0.054,-0.034,–,–,0.255,-0.121,-0.014,0.123,0.103,0.148,-0.045,-0.069,0.038,0.014,-0.021,0.053,–,0.033,0.301,0.066
